# From PubChem BioAssay AID1851 (National Center for Advancing Translational Sciences (NCATS), 2009)
# About 5,800 (36%) of roughly 16,000 compounds were called active. Not shown: some 23% with an inconclusive outcome. The list shows a part of the results. Values without a mark were called inactive. Calls follow the shape of the dose curve; as a rule, active = well fitted curve in the direction sought with a large enough effect; inconclusive = small, poorly fitted or top-dose-only effect, or effect the other way; inactive = no such curve, though single readings can be large or run the other way. Peptide text beside a SMILES is read from it.
# Target: Cytochrome P450 2C19 (Homo sapiens) (UniProt P33261)
# Sequence (P33261 whole entry, looked up): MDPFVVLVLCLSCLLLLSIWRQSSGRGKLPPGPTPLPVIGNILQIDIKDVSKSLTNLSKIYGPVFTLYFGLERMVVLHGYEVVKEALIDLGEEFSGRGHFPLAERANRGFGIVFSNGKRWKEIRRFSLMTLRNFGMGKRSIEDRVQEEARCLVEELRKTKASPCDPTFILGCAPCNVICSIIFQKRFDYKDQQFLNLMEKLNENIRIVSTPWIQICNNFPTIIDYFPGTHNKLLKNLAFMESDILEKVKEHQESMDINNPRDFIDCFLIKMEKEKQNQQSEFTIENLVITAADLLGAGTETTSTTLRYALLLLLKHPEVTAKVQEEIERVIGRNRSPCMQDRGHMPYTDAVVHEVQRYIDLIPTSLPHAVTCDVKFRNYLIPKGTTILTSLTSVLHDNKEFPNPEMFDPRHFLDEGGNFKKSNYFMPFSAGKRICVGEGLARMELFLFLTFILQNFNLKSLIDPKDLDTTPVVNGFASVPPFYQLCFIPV
# Assay: Cytochrome panel assay with activity outcomes
# Details: recombinant CYP, pro-luciferin dealkylation, luminescence, p450-cyp2c19; series mostly up to 57.1 µM
# % is scaled to controls: 0 for no effect and ±100 for the full control effect.
Structure (SMILES),AC50,"activity, negative = inhibition"
O=C(O)c1cc(=O)c2c(OCC(O)COc3cccc4oc(C(=O)O)cc(=O)c34)cccc2o1,–,-4.86% [at 25.6 µM]
CNCC[C@H](Oc1ccccc1OC)c1ccccc1,inactive,–
CO[C@@H]1COC(=O)C/C=C\[C@@H](C)[C@@H]2C=C[C@H](O)[C@@H](COC(=O)CCC[C@H]1C)O2,–,-8.99% [at 11.4 µM]
c1nc(NCCN2CCOCC2)c2cc(-c3ccoc3)ccc2n1,inactive,–
Cc1ccc2c(c1)C1(SCCS1)C(=O)N2,25.1 µM (active),–
CCOC(=O)c1c(C)c(C(=O)NCCN2CCOCC2)c(C)n1CC,inactive,–
Cc1ccc(S(=O)(=O)c2nc(S(=O)(=O)c3ccc(C)cc3)c(NCc3ccco3)s2)cc1,8.91 µM (active),–
COC(=O)/C=C\c1cc(O)ccc1O,15.8 µM (active),–
Cc1c(C#N)c(=O)oc2ccc3ccccc3c12,inactive,–
CC(=O)N[C@@H](CC(=O)O)C(=O)N[C@@H](CCC(=O)O)C(=O)O (Ac-Asp-Glu-OH),inactive,–
COCC(=O)N1CCC2(CC1)CN(Cc1ccc(C#N)cc1)C2,inactive,–
Cc1ccc(CSC(N)=Nc2ccccc2)cc1C,2 µM (active),–
Nc1c2c(nc3ccccc13)CCC[C@H]2O,inactive,–
CN(C)/C(CN1CCN(C=O)CC1)=C1\N=C(c2ccccc2)OC1=O,inactive,–
O=c1cc(CSc2nnc(-c3cccnc3)n2-c2ccccc2F)nc2sccn12,inactive,–
CC(=O)OC[C@@H]1O[C@@H](O/N=C2/C[C@@H](O)[C@@H](O)[C@@H]3[C@@H]4C(=O)N(C[C@@H]5CCCO5)C(=O)[C@H]4CC[C@@H]23)[C@H](OC(C)=O)[C@H](OC(C)=O)[C@@H]1OC(C)=O,–,3.68% [at 11.4 µM]
Fc1ccc(Nc2ncncc2-c2ccoc2)cc1,inactive,–
CC(=O)OC[C@@H]1O[C@H](C/C=N\OC[C@@H](C)[C@H](OCc2ccccc2)C(C)C)C=C[C@@H]1OC(C)=O,–,-16.1% [at 11.4 µM]
CCCC[C@H](CC)CN1CN(C[C@@H](CC)CCCC)CC(C)(N)C1,inactive,–
CCCC1c2c(ccc3ccccc23)Oc2ccc3ccccc3c21,0.631 µM (active),–
O=C(CCCN1CCC(O)(c2ccc(Br)cc2)CC1)c1ccc(F)cc1,inactive,–
O=C(Cc1ccccc1)NC(=S)Nc1cc(C(F)(F)F)ccc1Cl,0.708 µM (active),–
NNc1nncc2ccccc12,inactive,–

Structure (SMILES),AC50,"activity, negative = inhibition"
CCCn1nc(C(=O)NCC(C)(C)N2CCOCC2)c2ccccc2c1=O,17.8 µM (active),–
COc1ccc2c(c1)C(c1ccc([N+](=O)[O-])cc1)=NNC(c1ccco1)=N2,7.08 µM (active),–
CO[C@H]1COC(=O)[C@H](C)NC(=O)C/C=C\[C@@H](C)[C@H](OC)COC(=O)[C@@H](OCc2ccccc2)/C=C\[C@@H]1C,–,1.79% [at 11.4 µM]
O=C(O)/C=C1\NC(=O)c2ccccc21,inactive,–
CCN(CC)S(=O)(=O)c1ccc2c3c(cccc13)C(=O)S2,1 µM (active),–
Cc1cc(C)n2nc(SCc3cc(=O)oc4ccc5ccccc5c34)nc2n1,8.91 µM (active),–
CC(=O)c1cccc(NS(=O)(=O)c2ccc(N/C=C\C(=O)c3ccc(F)cc3)cc2)c1,5.62 µM (active),–
CC(=O)c1ccc(N2CCC(c3cc(-c4ccc(Cl)cc4)n[nH]3)CC2)c([N+](=O)[O-])c1,0.501 µM (active),–
CC[C@H](NC(=O)c1c(C)c(-c2ccccc2)nc2ccccc12)c1ccccc1,inactive,–
Cc1ccc(C(=O)C(OC(=O)CN2C(=O)c3ccccc3C2=O)c2ccccc2)cc1 (stereo not given),3.55 µM (active),–
O=C(CN1C(=O)NC2(CCCC2)C1=O)NCCC1=CCCCC1,14.1 µM (active),–
COc1ccc(-n2cnnc2)cc1,inactive,–
CN1CCN(C2=Cc3ccccc3Oc3ccc(Cl)cc32)CC1,3.98 µM (active),–
COc1cc(NC(=S)Nc2ccc(S(=O)(=O)N3CCOCC3)cc2)cc(OC)c1OC,10 µM (active),–
CC1=C(C#N)C(Nc2ccc(Cl)cn2)(C(F)(F)F)C(=O)N1 (stereo not given),0.794 µM (active),–
COc1ccc2c(c1)N(C[C@@H](C)CN(C)C)c1ccccc1S2,inactive,–
O=C(Oc1ccccc1)N1CCC[C@@]2(CCN(c3ncccn3)C2)C1,2.51 µM (active),–
NC(=O)c1cc[n+](CC2=C(C(=O)O)N3C(=O)[C@@H](NC(=O)[C@H](c4ccccc4)S(=O)(=O)[O-])[C@@H]3SC2)cc1,inactive,–
CC(C)C[C@H](NC(=O)N1CCCCCC1)C(=O)N[C@H](Cc1cn(C)c2ccccc12)C(=O)N[C@H](Cc1ccccn1)C(=O)O,inactive,–
COC(=O)/C=C\CCc1coc(/C=C\CNC(=O)OC)n1,–,31.7% [at 11.4 µM]
COc1ccc(NC(=O)N2CC3(CCN(C(=O)c4csnn4)CC3)C2)cc1,inactive,–
Cc1cnc(CNc2ncnc3ccc(-c4cccc(NS(C)(=O)=O)c4)cc23)cn1,inactive,–
O=C(O)CONC(=O)c1cc(OCC(F)(F)F)ccc1OCC(F)(F)F,inactive,–

Structure (SMILES),AC50,"activity, negative = inhibition"
COC(=O)c1ccccc1NS(=O)(=O)c1ccc2c3c(cccc13)C(=O)N2,0.794 µM (active),–
COc1ccccc1/C=C/C=N/N1CCN(Cc2cccc3ccccc23)CC1,14.1 µM (active),–
COc1cc2c(cc1OC)-c1cc3ccc(OC)c(OC)c3c[n+]1CC2,–,6.43% [at 25.6 µM]
Cc1nc2cnc(N3CCN(C)CC3)nc2n(Cc2cccs2)c1=O,inactive,–
COCC(=O)N1CCC[C@@]2(CCN(Cc3ccc(C#N)cc3)C2)C1,inactive,–
CC(=O)C[C@H](c1ccc([N+](=O)[O-])cc1)c1c(O)c2ccccc2oc1=O,inactive,–
Cc1cccc(CNc2cc(-c3ccccc3Cl)ncn2)c1,10 µM (active),–
COc1ccccc1/C=N/NC(=Nc1ccc(C)cc1)c1nc2ccccc2s1,inactive,–
CCCCCOc1ccc(OC(=O)c2ccncc2)cc1,3.16 µM (active),–
O=S(=O)(c1ccccc1)N1CCC2(CC1)CN(c1ncccn1)C2,inactive,–
CCOC(=O)c1cc2c(C)n(-c3ccc(C)cc3)c(C)c2ccc1=O,14.1 µM (active),–
CS(=O)(=O)Nc1cccc(-c2cncnc2Nc2ccccc2)c1,inactive,–
Cn1cc(-c2nc3cncnc3n(Cc3ccccc3Cl)c2=O)c2ccccc21,inactive,–
Cc1ccccc1-c1ccc2ncnc(NC3CC3)c2c1,1.26 µM (active),–
CC(O)(CS(=O)(=O)Cc1ccccc1Cl)C(=O)Nc1cccc(C(F)(F)F)c1 (stereo not given),2.82 µM (active),–
O=c1c2cc(Br)ccc2[nH]c(=S)n1Cc1cccnc1,1.58 µM (active),–
Cc1ccc(NC(=O)c2ccc(NCC3CCCO3)c([N+](=O)[O-])c2)cc1Cl (stereo not given),5.01 µM (active),–
CCC(CC)c1nnc(NC(=O)COc2ccc3c(C)cc(=O)oc3c2)s1,inactive,–
Oc1cc2c(c(Cl)c1O)CCNC[C@H]2c1ccccc1,inactive,–
O=c1[nH]c2cc(Br)cnc2nc1/C=C(\O)c1ccc(F)cc1,inactive,–
O=C(CCCCCN1C(=O)c2ccccc2C1=O)NCc1ccccn1,inactive,–
O=C(NCCc1ccc(Cl)cc1)Nc1cccc(Cl)c1,0.891 µM (active),–
CSc1nsc(SC)c1NC(=O)OCc1ccccc1,0.708 µM (active),–

Structure (SMILES),AC50,"activity, negative = inhibition"
C/C(CCC(=O)OC[C@@H]1O[C@H](C#Cc2ccccc2)C=C[C@@H]1Oc1ccc(C)cc1)=N/O[C@@H](C)CN1CCCc2nc(C)c(C)cc21,3.16 µM (active),–
O=C(CSc1nc2ccccc2o1)Nc1ccccc1N1CCCCCC1,15.8 µM (active),–
C#CCCCO/N=C1/C[C@@H](O)[C@@H](O)[C@@H]2[C@@H]3C(=O)N(CCC(=O)OCC)C(=O)[C@H]3CC[C@H]12,–,2.13% [at 11.4 µM]
CN(Cc1ccccc1)S(=O)(=O)c1ccc(OCC(=O)N2CCOCC2)cc1,inactive,–
c1ccc(CSc2nnc3c4ccccc4c4ccccc4c3n2)cc1,–,-34.7% [at 11.4 µM]
N#CCCn1c(=O)c(-c2ccc(F)cc2)nc2cnc(N3CCOCC3)nc21,inactive,–
Cc1cccc(C)c1NC(=O)N1CCC(N2CCCCC2)CC1,inactive,–
CC(CO)(CO)Nc1ncnc2ccccc12,–,1.8% [at 11.4 µM]
NC(N)=NN=Cc1c(Cl)cccc1Cl,inactive,–
COc1ccc(C(=O)N2CCC[C@@]3(CCN(Cc4cc(C(F)(F)F)cc(C(F)(F)F)c4)C3)C2)cc1,inactive,–
C/C(CC(=O)Nc1cc(C)ccn1)=N\NC(=O)COc1cccc(C)c1,25.1 µM (active),–
Cc1cc(NS(=O)(=O)c2ccc(NC(=O)CN3C(=O)c4ccccc4C3=O)cc2)nc(C)n1,inactive,–
Cn1cccc1C(=O)N1CCC2(CC1)CN(c1ccccn1)C2,inactive,–
CCCCn1nc2cc(C(=O)NCc3ccc(C(F)(F)F)cc3C(F)(F)F)ccc2c1OCC,12.6 µM (active),–
S=C(Nc1ccccc1)Nc1ccccc1C#Cc1ccccc1,3.16 µM (active),–
O=C(N/N=C/c1ccc([N+](=O)[O-])s1)c1ccccc1Br,28.2 µM (active),–
COC(=O)c1ccccc1NC(=O)CSc1nnc(C(CO)NC(=O)c2ccccc2Cl)n1C (stereo not given),inactive,–
COc1ccc(C(=O)c2ccc(OC)c(OC)c2)cc1OC,2.82 µM (active),–
Cc1ccc(-n2nnnc2-c2cnc3ccc(Cl)cc3c2-c2ccccc2)cc1,7.94 µM (active),–
Oc1ccc(CNCc2ccccc2)c2cccnc12,–,-5.63% [at 11.4 µM]
NCCCCCC(=O)O,inactive,–
